Data reported in the supplement of paper PMC6555819.

Experiments:
Test in all cases: PBM binding z-score (relative to random genomic background probes); higher = stronger binding; sequences stand for … in GC…GCGATTGACAGCGTAGAATGAAGG
[1] = system: FXR:RXRa (NR concentration 270 nM, RXRa partner concentration 90 nM)
In short: (§1)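 Custom Agilent 4×180K protein-binding microarrays carried double-stranded probes, each with a 34-nt variable region. These regions held direct-repeat seeds, single-nucleotide variants, half-site ablations and random human genomic background sequences. Ligand-free nuclear receptor dimers were incubated on the arrays for 1 h, antibodies against each partner (one per run) detected binding, and scanned fluorescence was regression-normalized. Binding z-scores take the random background probes as reference.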

[2] = system: LXRa:RXRa (NR concentration 270 nM, RXRa partner concentration 90 nM)
In short: as §1

[3] = system: LXRa homodimer (NR concentration 270 nM)
In short: as §1

[4] = system: LXRb:RXRa (NR concentration 270 nM, RXRa partner concentration 90 nM)
In short: as §1

[5] = system: LXRb homodimer (NR concentration 270 nM)
In short: as §1

[6] = system: PPARa:RXRa (NR concentration 270 nM, RXRa partner concentration 90 nM)
In short: as §1

[7] = system: PPARg:RXRa (NR concentration 180 nM, RXRa partner concentration 90 nM)
In short: as §1

[8] = system: PPARg:RXRa 270nM:90nM, anti-RXR (NR concentration 270 nM, RXRa partner concentration 90 nM)
In short: as §1

[9] = system: PPARg:RXRa 30nM:10nM, anti-RXR (NR concentration 30 nM, RXRa partner concentration 10 nM)
In short: as §1

[10] = system: PPARg:RXRa 90nM:30nM, anti-RXR (NR concentration 90 nM, RXRa partner concentration 30 nM)
In short: as §1

[11] = system: PPARg:RXRa DBDmut IVT, anti-RXR (DBD mutation: RXRa K156A/R161A, NR concentration 270 nM, RXRa partner concentration 90 nM)
In short: as §1

[12] = system: PPARg:RXRa IVT, anti-PPARg (NR concentration 270 nM, RXRa partner concentration 90 nM)
In short: as §1

[13] = system: PPARg DBDmut:RXRa IVT, anti-PPARg (DBD mutation: PPARg1 K132A/R137A, NR concentration 270 nM, RXRa partner concentration 90 nM)
In short: as §1

[14] = system: PPARg DBDmut IVT, anti-PPARg (DBD mutation: PPARg1 K132A/R137A, NR concentration 270 nM)
In short: as §1

[15] = system: PPARg homodimer (NR concentration 180 nM)
In short: as §1

[16] = system: PXR:RXRa (NR concentration 270 nM, RXRa partner concentration 90 nM)
In short: as §1

[17] = system: PXR homodimer (NR concentration 270 nM)
In short: as §1

[18] = system: RARa:RXR (NR concentration 270 nM, RXRa partner concentration 90 nM)
In short: as §1

[19] = system: RARa homodimer (NR concentration 270 nM)
In short: as §1

[20] = system: RARb:RXRa (NR concentration 270 nM, RXRa partner concentration 90 nM)
In short: as §1

| Sequence | PBM binding z-score [1] | PBM binding z-score [2] | PBM binding z-score [3] | PBM binding z-score [4] | PBM binding z-score [5] | PBM binding z-score [6] | PBM binding z-score [7] | PBM binding z-score [8] | PBM binding z-score [9] | PBM binding z-score [10] | PBM binding z-score [11] | PBM binding z-score [12] | PBM binding z-score [13] | PBM binding z-score [14] | PBM binding z-score [15] | PBM binding z-score [16] | PBM binding z-score [17] | PBM binding z-score [18] | PBM binding z-score [19] | PBM binding z-score [20] |
| --- | --- | --- | --- | --- | --- | --- | --- | --- | --- | --- | --- | --- | --- | --- | --- | --- | --- | --- | --- | --- |
| CGAACTAGGTCAATGACAGGACAGTGAATAGTAA | 2.8 | 2.36 | 0.289 | 1.59 | 0.0362 | 4.34 | 7.1 | 6.02 | 3.52 | 5.51 | 8.25 | 7.96 | 1.69 | 1.41 | 1.62 | 1.12 | -0.0371 | 1.75 | 0.354 | 3.64 |
| CCTACTGGCCCATCAGGTCATTGATATCAACGTT | 1.56 | 1.2 | 1.15 | 1.63 | 0.0775 | 1.62 | 0.503 | 1.07 | 0.112 | 0.701 | -0.199 | 1.1 | -0.917 | 0.381 | 1.47 | 1.61 | 0.678 | 1.83 | 0.604 | 1.71 |
| GATACAGGGTCAGCTAGAGGCCAGACTATGGAAA | 4.52 | 2.92 | -0.325 | 2.4 | 0.0441 | 4.49 | 4.01 | 3.55 | 1.29 | 2.19 | 1.46 | 2.29 | -0.0728 | 0.0438 | 1.82 | 2.88 | 0.12 | 4.3 | 0.752 | 3.97 |
| CGAACGAGGGCATAAGTTGATAGCAAATGCCGAT | 0.0955 | -0.0152 | -0.319 | 0.143 | -0.74 | 1.49 | 1.93 | 2.59 | 0.799 | 2.34 | 2.66 | 1.67 | -0.0137 | -0.0553 | 0.0801 | 0.19 | 0.226 | 0.129 | -0.269 | 1.58 |
| GCTATTAGTTGAAAGGGCACCCGAATGATTCTCG | 0.43 | 0.387 | 0.235 | 0.554 | -0.128 | 2.14 | 2.65 | 4.3 | 2.41 | 3.99 | 0.791 | 0.951 | -0.101 | 0.368 | 1.05 | 0.72 | 0.405 | 1.28 | 0.468 | 1.72 |
| AGTCAAAGTTCACTGGGTAACGTAAGATTCAGCT | 5.3 | 5.02 | 3.18 | 2.98 | 0.65 | 4.78 | 7.5 | 6.72 | 3.78 | 6.4 | 2.75 | 4.82 | 1.38 | 0.335 | 2.63 | 4.4 | 3.47 | 3.63 | 1.43 | 4.81 |
| TAAATGAGGTTAAAGATCAGGGAACGTGGCGTCG | 3.68 | 3.6 | 0.629 | 2.46 | 1.07 | 5.14 | 6.76 | 6.79 | 5.89 | 7.34 | 3.59 | 4.36 | 2.17 | 2.54 | 1.72 | 2.36 | 0.486 | 3.21 | 1.03 | 2.29 |
| ATATGTAGGTTACATCCGGGTAATTCAGGCTATG | 0.626 | 5.83 | 1.24 | 3 | 0.708 | 3.26 | 5.44 | 4.35 | 1.75 | 3.32 | 7.57 | 7.21 | 4.3 | 3.2 | 1.34 | 0.541 | 0.614 | 1.19 | 0.484 | 1.22 |
| GTACCAAGGTGATTAGGTCGTTGATGAGTAGGCG | 0.478 | 0.469 | 0.085 | 0.0701 | -0.428 | 0.886 | 0.547 | 0.741 | -0.00723 | 0.0201 | 1.26 | 1.63 | 0.301 | -0.28 | 1.06 | 0.265 | 0.198 | 0.753 | 0.341 | 1.1 |
| TCTCGGAGGACACGAAGGTGAGAGCTTTCCAGAG | -0.0901 | -0.338 | -0.832 | -0.756 | -1.18 | -0.0332 | 0.00837 | 0.718 | 1.9 | 0.958 | 1.32 | 0.688 | -0.824 | -1.52 | -0.651 | -0.315 | -0.615 | -0.0834 | -0.906 | 1.69 |
| ACTTACGGGTCAACGAGGTTATAGCCCGCGTATA | 6.28 | 4.99 | 0.779 | 4.32 | 0.557 | 5.47 | 4.98 | 5.37 | 2.01 | 4.01 | 3.54 | 3.99 | 0.579 | 0.364 | 2.12 | 5.03 | 2.93 | 4.97 | -0.101 | 4.03 |
| CGAACTAGGACAGAACAGGACAGTGAAGGATGAT | -0.286 | -0.561 | -0.364 | -0.706 | -0.58 | -0.0263 | 1.23 | 0.13 | 0.00825 | 0.0847 | 3.37 | 2.51 | 0.329 | 1 | -0.301 | -0.366 | -0.302 | -0.649 | 0.312 | 0.117 |
| TCTAGTTGGTCAAAGGTCACCCACTCGAAATGCG | 5.47 | 5.45 | 3.51 | 5.12 | 1.68 | 6.36 | 11.3 | 9.99 | 10.9 | 12.3 | 3.63 | 6.67 | 1.96 | 2.09 | 6.47 | 6.1 | 1.35 | 7.69 | 3.37 | 4.9 |
| GCTGCTCGGTCAGGTTGGTCAGCTAACGGGTACG | -0.343 | -0.331 | -0.448 | -0.697 | -0.583 | -0.536 | -0.75 | -0.709 | -0.71 | -1.1 | -0.244 | -0.303 | -1.15 | -1.51 | -0.397 | -0.721 | -0.841 | -0.696 | -0.978 | 1.94 |
